What was measured:
[1] = biological target: Tyrosine-protein kinase CSK (Homo sapiens) (UniProt P41240); conditions: at 1 µM;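 note: each value is an averaged inhibition reading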
[2] = biological target: T1, Discoidin domain-containing receptor 2 (Homo sapiens) (UniProt Q16832); conditions: at 0.1 µM
T1 sequence (whole entry): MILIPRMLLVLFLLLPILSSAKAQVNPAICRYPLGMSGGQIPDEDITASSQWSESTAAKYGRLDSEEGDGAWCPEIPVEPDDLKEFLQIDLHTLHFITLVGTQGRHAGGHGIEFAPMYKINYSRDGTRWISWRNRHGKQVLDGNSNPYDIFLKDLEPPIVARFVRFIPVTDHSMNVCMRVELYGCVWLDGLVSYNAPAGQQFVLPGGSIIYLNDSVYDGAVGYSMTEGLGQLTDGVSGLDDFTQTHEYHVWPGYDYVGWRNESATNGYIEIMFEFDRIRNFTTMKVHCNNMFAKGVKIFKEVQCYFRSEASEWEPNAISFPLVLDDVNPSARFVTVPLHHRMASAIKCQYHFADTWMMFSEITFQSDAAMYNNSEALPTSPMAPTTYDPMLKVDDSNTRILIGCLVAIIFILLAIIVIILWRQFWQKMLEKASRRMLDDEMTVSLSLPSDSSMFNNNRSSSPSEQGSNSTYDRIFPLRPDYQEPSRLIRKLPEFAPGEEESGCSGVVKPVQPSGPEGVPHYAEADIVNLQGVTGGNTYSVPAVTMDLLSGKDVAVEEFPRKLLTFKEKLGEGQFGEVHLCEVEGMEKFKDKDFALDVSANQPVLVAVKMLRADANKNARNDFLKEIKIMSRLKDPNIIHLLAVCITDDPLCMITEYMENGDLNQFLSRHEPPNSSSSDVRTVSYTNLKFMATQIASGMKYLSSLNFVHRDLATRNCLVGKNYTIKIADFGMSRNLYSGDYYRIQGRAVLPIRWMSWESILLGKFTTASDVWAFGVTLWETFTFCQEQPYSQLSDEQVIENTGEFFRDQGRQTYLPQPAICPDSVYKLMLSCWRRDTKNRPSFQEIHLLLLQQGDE

[3] = biological target: T1, Discoidin domain-containing receptor 2 (Homo sapiens); conditions: at 1 µM
[4] = biological target: Epidermal growth factor receptor (Homo sapiens) (UniProt P00533); conditions: at 0.1 µM
[5] = biological target: Epidermal growth factor receptor (Homo sapiens) (UniProt P00533); conditions: at 1 µM
[6] = system: Epidermal growth factor receptor (Homo sapiens), P00533 [L858R]; conditions: at 0.1 µM
[7] = system: Epidermal growth factor receptor (Homo sapiens), P00533 [L858R]; conditions: at 1 µM
[8] = system: Epidermal growth factor receptor (Homo sapiens), P00533 [L861Q]; conditions: at 0.1 µM
[9] = system: Epidermal growth factor receptor (Homo sapiens), P00533 [L861Q]; conditions: at 1 µM
[10] = system: Epidermal growth factor receptor (Homo sapiens), P00533 [T790M]; conditions: at 0.1 µM
[11] = system: Epidermal growth factor receptor (Homo sapiens), P00533 [T790M]; conditions: at 1 µM
[12] = system: Epidermal growth factor receptor (Homo sapiens), P00533 [L858R,T790M]; conditions: at 0.1 µM
[13] = system: Epidermal growth factor receptor (Homo sapiens), P00533 [L858R,T790M]; conditions: at 1 µM
[14] = biological target: Ephrin type-A receptor 2 (Homo sapiens) (UniProt P29317); conditions: at 0.1 µM
[15] = biological target: Ephrin type-A receptor 2 (Homo sapiens) (UniProt P29317); conditions: at 1 µM
[16] = biological target: T2, Ephrin type-A receptor 3 (Homo sapiens) (UniProt P29320); conditions: at 0.1 µM
T2 sequence (whole entry): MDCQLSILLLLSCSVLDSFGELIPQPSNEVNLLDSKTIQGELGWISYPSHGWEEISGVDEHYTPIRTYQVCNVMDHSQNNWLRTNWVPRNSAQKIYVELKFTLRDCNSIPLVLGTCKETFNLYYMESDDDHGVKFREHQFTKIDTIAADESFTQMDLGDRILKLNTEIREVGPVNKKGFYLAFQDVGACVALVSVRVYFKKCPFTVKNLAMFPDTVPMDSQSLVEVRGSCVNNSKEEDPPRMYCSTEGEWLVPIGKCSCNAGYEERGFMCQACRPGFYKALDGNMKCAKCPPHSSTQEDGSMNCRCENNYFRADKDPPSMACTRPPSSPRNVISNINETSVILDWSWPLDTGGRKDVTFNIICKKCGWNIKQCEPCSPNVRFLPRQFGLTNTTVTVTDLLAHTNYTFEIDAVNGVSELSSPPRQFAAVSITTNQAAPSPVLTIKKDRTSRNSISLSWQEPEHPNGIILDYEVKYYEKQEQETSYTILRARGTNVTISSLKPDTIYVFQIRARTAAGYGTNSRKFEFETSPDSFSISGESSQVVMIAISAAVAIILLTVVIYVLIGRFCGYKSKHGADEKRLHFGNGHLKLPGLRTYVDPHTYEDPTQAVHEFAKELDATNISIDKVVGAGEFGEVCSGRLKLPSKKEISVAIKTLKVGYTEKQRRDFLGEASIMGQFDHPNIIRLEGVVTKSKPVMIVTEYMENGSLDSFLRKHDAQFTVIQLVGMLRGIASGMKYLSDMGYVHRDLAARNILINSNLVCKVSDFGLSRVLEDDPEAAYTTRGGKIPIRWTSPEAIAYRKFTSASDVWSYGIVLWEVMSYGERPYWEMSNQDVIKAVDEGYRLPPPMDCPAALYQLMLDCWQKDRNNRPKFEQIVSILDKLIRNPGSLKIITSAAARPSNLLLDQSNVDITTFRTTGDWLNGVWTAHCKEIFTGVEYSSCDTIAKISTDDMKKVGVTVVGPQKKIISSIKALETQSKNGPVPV

[17] = biological target: T2, Ephrin type-A receptor 3 (Homo sapiens); conditions: at 1 µM
[18] = biological target: Ephrin type-A receptor 4 (Homo sapiens) (UniProt P54764); conditions: at 0.1 µM
[19] = biological target: Ephrin type-A receptor 4 (Homo sapiens) (UniProt P54764); conditions: at 1 µM
[20] = biological target: T3, Ephrin type-B receptor 2 (Homo sapiens) (UniProt P29323); conditions: at 0.1 µM;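 note: reported as mean inhibition of EPHB2, from the GSK PKIS dataset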
T3 sequence (whole entry): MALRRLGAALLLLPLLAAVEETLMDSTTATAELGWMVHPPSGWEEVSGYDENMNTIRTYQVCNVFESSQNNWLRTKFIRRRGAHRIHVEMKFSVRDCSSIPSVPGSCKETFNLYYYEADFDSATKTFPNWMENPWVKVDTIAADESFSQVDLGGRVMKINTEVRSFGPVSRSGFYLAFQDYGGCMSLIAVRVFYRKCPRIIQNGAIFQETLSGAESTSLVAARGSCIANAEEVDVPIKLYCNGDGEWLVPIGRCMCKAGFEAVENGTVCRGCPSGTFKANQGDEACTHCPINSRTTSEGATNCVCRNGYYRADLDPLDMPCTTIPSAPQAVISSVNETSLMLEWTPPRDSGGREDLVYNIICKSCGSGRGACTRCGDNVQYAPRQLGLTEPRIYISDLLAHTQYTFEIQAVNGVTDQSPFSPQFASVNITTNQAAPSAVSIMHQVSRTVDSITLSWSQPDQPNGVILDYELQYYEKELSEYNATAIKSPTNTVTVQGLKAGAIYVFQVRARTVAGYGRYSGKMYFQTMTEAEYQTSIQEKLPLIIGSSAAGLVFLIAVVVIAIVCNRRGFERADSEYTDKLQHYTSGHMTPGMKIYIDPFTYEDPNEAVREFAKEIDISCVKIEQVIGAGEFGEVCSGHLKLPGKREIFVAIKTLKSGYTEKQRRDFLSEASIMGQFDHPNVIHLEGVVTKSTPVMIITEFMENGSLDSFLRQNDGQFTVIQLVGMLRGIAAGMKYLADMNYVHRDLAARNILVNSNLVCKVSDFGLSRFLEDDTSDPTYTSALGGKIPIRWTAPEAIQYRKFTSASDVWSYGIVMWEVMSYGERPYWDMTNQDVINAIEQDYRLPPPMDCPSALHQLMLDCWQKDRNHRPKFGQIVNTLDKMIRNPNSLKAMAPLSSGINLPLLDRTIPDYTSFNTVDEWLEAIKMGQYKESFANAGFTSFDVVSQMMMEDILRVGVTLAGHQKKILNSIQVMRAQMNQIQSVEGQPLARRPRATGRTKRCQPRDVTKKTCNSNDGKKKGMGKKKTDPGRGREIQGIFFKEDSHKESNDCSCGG

Epidermal growth factor receptor (Homo sapiens), sequence (P00533 whole entry): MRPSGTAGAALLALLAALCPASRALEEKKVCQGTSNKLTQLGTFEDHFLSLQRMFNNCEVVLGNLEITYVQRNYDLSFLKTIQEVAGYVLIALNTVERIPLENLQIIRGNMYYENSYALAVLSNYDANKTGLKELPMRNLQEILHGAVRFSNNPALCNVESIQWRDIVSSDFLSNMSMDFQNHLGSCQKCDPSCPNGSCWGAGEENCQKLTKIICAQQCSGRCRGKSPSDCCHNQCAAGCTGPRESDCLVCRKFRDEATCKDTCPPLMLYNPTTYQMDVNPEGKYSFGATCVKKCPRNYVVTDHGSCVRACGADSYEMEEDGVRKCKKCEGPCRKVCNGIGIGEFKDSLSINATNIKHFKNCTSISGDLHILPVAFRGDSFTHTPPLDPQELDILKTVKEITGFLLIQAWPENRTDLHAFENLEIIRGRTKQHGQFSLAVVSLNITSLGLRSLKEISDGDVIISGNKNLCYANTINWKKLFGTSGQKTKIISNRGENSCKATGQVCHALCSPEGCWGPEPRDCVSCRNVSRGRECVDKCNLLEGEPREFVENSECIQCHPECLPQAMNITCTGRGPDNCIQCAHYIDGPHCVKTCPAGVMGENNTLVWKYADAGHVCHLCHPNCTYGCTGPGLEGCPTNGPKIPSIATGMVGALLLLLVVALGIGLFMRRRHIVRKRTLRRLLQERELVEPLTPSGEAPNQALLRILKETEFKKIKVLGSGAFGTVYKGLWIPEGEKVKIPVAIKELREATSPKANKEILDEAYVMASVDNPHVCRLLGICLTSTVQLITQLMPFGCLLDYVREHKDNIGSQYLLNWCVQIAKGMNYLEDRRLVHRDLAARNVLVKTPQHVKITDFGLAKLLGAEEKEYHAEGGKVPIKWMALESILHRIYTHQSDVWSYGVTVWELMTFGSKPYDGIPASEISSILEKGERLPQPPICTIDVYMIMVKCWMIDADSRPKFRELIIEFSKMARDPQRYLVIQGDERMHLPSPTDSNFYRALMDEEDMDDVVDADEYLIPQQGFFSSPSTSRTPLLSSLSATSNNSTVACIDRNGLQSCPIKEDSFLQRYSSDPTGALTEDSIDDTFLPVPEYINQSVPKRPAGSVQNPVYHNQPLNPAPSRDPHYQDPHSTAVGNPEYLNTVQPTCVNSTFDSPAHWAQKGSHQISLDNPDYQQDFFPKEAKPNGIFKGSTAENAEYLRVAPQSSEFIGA
Ephrin type-A receptor 2 (Homo sapiens), sequence (P29317 whole entry): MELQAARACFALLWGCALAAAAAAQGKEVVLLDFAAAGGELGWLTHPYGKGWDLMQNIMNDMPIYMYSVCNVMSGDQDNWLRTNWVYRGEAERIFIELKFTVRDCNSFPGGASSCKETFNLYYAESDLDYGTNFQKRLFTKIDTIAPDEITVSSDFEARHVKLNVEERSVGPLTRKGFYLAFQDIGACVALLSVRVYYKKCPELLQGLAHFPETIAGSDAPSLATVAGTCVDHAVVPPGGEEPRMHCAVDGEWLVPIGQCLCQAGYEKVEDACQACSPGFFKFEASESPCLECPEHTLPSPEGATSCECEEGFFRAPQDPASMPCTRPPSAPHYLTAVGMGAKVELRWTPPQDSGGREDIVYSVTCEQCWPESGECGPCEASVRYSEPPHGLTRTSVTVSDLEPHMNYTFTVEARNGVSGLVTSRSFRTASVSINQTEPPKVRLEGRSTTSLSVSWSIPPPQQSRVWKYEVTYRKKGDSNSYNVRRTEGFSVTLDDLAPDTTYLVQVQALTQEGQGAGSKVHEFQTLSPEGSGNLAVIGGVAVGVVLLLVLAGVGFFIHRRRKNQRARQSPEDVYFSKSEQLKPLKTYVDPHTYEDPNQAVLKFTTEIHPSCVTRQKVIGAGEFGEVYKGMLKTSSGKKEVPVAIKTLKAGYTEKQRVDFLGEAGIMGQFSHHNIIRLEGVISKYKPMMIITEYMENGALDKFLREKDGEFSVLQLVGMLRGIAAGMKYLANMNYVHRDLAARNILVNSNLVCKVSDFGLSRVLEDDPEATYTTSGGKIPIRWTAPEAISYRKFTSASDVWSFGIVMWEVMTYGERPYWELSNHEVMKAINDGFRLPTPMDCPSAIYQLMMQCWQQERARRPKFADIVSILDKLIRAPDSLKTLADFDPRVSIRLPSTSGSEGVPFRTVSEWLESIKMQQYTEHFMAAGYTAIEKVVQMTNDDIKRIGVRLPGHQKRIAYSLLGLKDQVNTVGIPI
Ephrin type-A receptor 4 (Homo sapiens), sequence (P54764 whole entry): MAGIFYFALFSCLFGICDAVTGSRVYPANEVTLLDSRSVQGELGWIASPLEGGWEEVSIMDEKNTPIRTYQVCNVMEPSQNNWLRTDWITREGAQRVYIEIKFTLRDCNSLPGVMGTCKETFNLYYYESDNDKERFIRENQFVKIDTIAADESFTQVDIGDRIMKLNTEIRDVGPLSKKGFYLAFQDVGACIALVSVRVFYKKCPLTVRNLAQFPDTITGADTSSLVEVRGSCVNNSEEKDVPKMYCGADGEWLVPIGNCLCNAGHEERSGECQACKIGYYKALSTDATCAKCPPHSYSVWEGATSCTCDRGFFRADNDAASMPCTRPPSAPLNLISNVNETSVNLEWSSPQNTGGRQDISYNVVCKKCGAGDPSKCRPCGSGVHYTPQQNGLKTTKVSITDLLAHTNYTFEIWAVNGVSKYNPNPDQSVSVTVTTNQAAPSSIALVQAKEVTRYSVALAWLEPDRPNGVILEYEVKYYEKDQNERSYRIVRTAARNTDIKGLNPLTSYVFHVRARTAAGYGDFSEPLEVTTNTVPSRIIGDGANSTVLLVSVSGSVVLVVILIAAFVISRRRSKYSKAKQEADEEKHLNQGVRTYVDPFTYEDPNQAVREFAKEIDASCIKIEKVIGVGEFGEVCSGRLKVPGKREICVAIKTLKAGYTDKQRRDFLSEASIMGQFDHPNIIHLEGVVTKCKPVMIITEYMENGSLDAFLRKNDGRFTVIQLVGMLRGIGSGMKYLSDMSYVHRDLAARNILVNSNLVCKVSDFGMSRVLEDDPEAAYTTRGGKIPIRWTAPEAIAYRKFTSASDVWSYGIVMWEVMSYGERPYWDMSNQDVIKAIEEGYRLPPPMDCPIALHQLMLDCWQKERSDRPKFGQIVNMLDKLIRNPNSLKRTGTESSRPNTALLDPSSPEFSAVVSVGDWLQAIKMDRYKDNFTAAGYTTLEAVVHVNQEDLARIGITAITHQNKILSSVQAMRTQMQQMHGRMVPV
Epidermal growth factor receptor (Homo sapiens), P00533 [L861Q], sequence (P00533 whole entry L861Q): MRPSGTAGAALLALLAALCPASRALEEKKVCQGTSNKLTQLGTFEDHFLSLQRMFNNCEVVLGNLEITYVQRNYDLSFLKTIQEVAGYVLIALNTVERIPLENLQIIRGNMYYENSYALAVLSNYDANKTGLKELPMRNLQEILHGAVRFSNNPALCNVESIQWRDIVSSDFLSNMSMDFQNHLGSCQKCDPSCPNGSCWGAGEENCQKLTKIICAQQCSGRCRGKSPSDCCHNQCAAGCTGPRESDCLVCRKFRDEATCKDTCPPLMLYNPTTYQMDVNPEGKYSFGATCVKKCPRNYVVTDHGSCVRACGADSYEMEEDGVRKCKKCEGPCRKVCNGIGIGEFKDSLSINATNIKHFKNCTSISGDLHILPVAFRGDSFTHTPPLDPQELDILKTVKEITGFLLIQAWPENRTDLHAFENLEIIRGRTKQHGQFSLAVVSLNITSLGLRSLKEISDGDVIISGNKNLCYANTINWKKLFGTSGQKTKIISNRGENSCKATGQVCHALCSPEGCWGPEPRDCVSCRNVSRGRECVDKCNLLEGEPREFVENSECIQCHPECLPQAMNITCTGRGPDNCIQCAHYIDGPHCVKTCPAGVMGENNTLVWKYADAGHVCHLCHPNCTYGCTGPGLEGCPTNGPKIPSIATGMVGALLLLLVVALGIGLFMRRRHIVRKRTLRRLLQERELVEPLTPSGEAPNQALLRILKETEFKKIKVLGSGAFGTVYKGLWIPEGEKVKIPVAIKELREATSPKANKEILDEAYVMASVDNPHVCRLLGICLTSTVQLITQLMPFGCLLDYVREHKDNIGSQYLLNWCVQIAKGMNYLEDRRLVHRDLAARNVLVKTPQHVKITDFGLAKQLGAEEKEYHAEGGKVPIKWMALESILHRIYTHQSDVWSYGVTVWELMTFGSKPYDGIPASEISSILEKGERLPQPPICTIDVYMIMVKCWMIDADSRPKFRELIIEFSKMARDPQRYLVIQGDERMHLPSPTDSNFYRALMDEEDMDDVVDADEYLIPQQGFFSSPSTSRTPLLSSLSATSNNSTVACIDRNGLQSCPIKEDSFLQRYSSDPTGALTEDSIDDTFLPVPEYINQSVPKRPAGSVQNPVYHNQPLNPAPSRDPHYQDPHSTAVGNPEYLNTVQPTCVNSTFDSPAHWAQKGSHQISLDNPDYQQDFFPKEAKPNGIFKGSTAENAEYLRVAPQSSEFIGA
Tyrosine-protein kinase CSK (Homo sapiens), sequence (P41240 2-450 limits assumed): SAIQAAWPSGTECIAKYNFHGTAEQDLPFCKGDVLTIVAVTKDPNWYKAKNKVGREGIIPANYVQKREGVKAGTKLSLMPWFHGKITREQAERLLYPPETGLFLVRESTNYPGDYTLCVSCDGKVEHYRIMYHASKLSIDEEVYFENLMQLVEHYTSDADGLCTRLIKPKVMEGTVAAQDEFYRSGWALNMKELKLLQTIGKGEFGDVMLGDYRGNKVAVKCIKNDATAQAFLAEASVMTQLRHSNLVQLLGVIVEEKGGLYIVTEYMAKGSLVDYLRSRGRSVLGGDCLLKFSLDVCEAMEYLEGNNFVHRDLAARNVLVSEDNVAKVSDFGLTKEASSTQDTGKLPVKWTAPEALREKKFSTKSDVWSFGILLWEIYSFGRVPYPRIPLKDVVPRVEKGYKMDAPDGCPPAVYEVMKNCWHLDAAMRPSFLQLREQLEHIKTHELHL

Row | SMILES | inhibition [1] [%] | inhibition [2] [%] | inhibition [3] [%] | inhibition [4] [%] | inhibition [5] [%] | inhibition [6] [%] | inhibition [7] [%] | inhibition [8] [%] | inhibition [9] [%] | inhibition [10] [%] | inhibition [11] [%] | inhibition [12] [%] | inhibition [13] [%] | inhibition [14] [%] | inhibition [15] [%] | inhibition [16] [%] | inhibition [17] [%] | inhibition [18] [%] | inhibition [19] [%] | inhibition [20] [%]
1 | COc1ccc2ncn(-c3cc(O[C@H](C)c4ccccc4Cl)c(C(N)=O)s3)c2c1 | 4.14 | 1.2 | 0.87 | -5.57 | -2.35 | 0.76 | 6.08 | 3.26 | 1.91 | 1.16 | 1.63 | 1.69 | 4.57 | -1.86 | -2.71 | -1.12 | 1.39 | 6.03 | 9.66 | 6.75
2 | C[C@@H](Oc1cc(-n2cnc3ccc(OC4CCN(C)CC4)cc32)sc1C(N)=O)c1ccccc1Cl | 5.07 | 1.72 | 4.56 | 0.49 | 3.58 | 1.45 | 3.56 | 2.71 | 4.46 | 0.91 | 1.48 | 1.1 | 6.15 | -2.62 | -3.66 | -0.17 | -0.53 | 7.06 | 9.83 | 7.8
3 | COc1cc(N2CCN(C(C)C)CC2)ccc1Nc1nc(Nc2ccc(F)cc2C(=O)NC[C@@H](O)CO)c2cc[nH]c2n1 | 6.92 | 0.31 | 1.21 | -0.53 | 0.84 | 0.89 | 11.2 | 5.68 | 8.58 | 4.54 | 25.8 | 11.9 | 60.2 | -2.5 | -3.57 | 0.19 | -0.58 | 9.3 | 12.5 | 3.1
4 | O=C(Nc1n[nH]c2nc(-c3ccc(O)cc3)c(Br)cc12)C1CC1 | 10.9 | 2.17 | 4.12 | 5.76 | 6.97 | 5.48 | 9.71 | 6.22 | 7.61 | 4.95 | 5.37 | 6.72 | 8.16 | 4.79 | 24.2 | 8.45 | 14 | 15.2 | 39.2 | 11.9
5 | O=C1NC(=O)C(c2cccc(Cl)c2)=C1Nc1ccc(Cl)c(C(=O)O)c1 | 1.91 | 3.06 | 4.88 | 1.44 | 2.17 | 1.51 | 5.24 | 1.41 | 2.94 | 1 | 4.13 | 0.67 | 2.52 | 0.74 | 0.86 | 5.42 | 4.05 | 8.74 | 7.75 | 5.83
6 | NS(=O)(=O)c1ccc(N/N=C2\C(=O)Nc3ccc(C(=O)NCCCn4ccnc4)cc32)cc1 | 6.51 | 0.72 | 1.93 | 3.44 | 5.59 | 0.2 | 6.95 | 1.73 | 5.08 | 2.53 | 5.05 | 1.54 | 4.72 | 0.32 | 2.41 | 1.95 | 4.65 | 9.78 | 18.2 | 5.33
7 | COc1cc2ncn(-c3cc(OCc4cccs4)c(C(N)=O)s3)c2cc1OC | 9.5 | 3.95 | 4.63 | -1.17 | 1.76 | 4.34 | 18.5 | 2.87 | 7.86 | 1.54 | 5.88 | -0.25 | 5.43 | -1.31 | -1.86 | -2.47 | 0.85 | 8.34 | 19.3 | 7.38

From ChEMBL document CHEMBL1961873, “Compounds: GSK PKIS; Assays: Nanosyn kinase panel” (2012)
